Reference: PubChem BioAssay (EPA / NIEHS)
Records with an inconclusive call do not appear. Active and inactive are the calls of the source. Rule for the calls, unless noted: active = hit-call score of the fitted dose curve at least 0.9, where 1 is the maximum; inconclusive = response in the unintended direction; inactive = score below 0.9.

Columns and labels:
[1] = Tanguay_ZF_120hpf_PFIN_legacy: (Legacy) Oregon State University Tanguay Lab 120 Hour Post-fertilization zebrafish Assay for Pectoral Fin Malformation (AID 2283648);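 note: each larva judged yes or no for fin defect by brightfield with dead larvae skipped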
Outline: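 5D WT zebrafish; pronase dechorionation 4 hpf; 1 embryo/well at 6 hpf; static exposure to 120 hpf, 28C, sealed, foil-covered; final DMSO 0.64% v/v; 5 uM trimethyltin chloride positive control; fin defect scored yes/no.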

[2] = Tanguay_ZF_120hpf_CFIN_legacy: (Legacy) Oregon State University Tanguay Lab 120 Hour Post-fertilization zebrafish Assay for Caudal Fin Malformation (AID 2283649)
Outline: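 Single dechorionated 5D wild-type embryos are dosed at 6 hpf (final DMSO 0.64%) and held statically at 28C. Caudal fin malformation is recorded as present or absent at 120 hpf under brightfield, excluding dead embryos.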

[3] = Tanguay_ZF_120hpf_PIG_legacy: (Legacy) Oregon State University Tanguay Lab 120 Hour Post-fertilization zebrafish Assay for Pigmentation Malformation (AID 2283650)
Outline: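 Pronase dechorionation at 4 hpf; embryos plated at 6 hpf, one per well; static exposure, sealed and foil-covered, 28C, to 120 hpf; pigmentation read by brightfield, binary; DMSO 0.64% baseline, 5uM trimethyltin chloride positive control.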

[4] = Tanguay_ZF_120hpf_SWIM_legacy: (Legacy) Oregon State University Tanguay Lab 120 Hour Post-fertilization zebrafish Assay for Swim Bladder Malformation (AID 2283654);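 note: swim bladder malformation in each larva scored yes or no under brightfield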
Outline: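 Embryos lacking chorions were exposed individually and statically to test chemical from 6 to 120 hpf at 28C, with 0.64% DMSO as vehicle. At 120 hpf, swim bladder malformation was recorded as present or absent by brightfield microscopy.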

[5] = Tanguay_ZF_120hpf_TRUN_legacy: (Legacy) Oregon State University Tanguay Lab 120 Hour Post-fertilization zebrafish Assay for Truncated Body (AID 2283655)
Outline: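 Single dechorionated zebrafish embryos received test chemical from 6 hpf in 0.64% DMSO, kept at 28C. At 120 hpf, brightfield inspection noted any truncated body.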

[6] = Tanguay_ZF_120hpf_NC_legacy: (Legacy) Oregon State University Tanguay Lab 120 Hour Post-fertilization zebrafish Assay for Notochord and Tail Malformation (AID 2283656)
Outline: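 Dechorionated Tropical 5D wild-type zebrafish embryos, one per well from 6 hpf, statically exposed to 120 hpf at 28C in 0.64% DMSO final. Notochord distortion scored present/absent by brightfield; dead embryos excluded.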

[7] = Tanguay_ZF_120hpf_TR_legacy: (Legacy) Oregon State University Tanguay Lab 120 Hour Post-fertilization zebrafish Assay for Touch Response (AID 2283667)
Outline: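 5D WT embryos; static exposure to 120 hpf, 28C, sealed/dark; DMSO 0.64% v/v final. TR scored present/absent; dead embryos excluded. Pos ctrl 5uM trimethyltin chloride.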

[8] = CCTE_Padilla_ZF_144hpf_TERATOSCORE: (Legacy) CCTE's 144 Hour Post-fertilization zebrafish Assay Teratoscore, Padilla Lab (AID 2283679; active = hit-call score of the fitted dose curve at least 0.9, where 1 is the maximum; inactive = score below 0.9;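 for AC50: zebrafish embryos with chorions exposed by immersion from 6-8 hpf to 5 dpf with daily renewal; teratogenicity score from eye scoring of death hatching and malformations at 144 hpf; higher score means more developmental defects relative to DMSO baseline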)
Outline: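 Larvae scored by eye at 144 hpf for death, hatching and malformations after a day in clean Hanks'. Before that, daily-renewed exposure at 80 uM (0.4% DMSO, 26C) from roughly 6-8 hpf through 5 dpf, 4 embryos per chemical.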

[9] = Tanguay_ZF_120hpf_ActivityScore_legacy: (Legacy) Oregon State University Tanguay Lab 120 Hour Post-fertilization zebrafish Assay Score for Activity (AID 2283742)
Outline: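 Embryos are staged, enzymatically dechorionated at 4 hpf, placed individually at 6 hpf, then held in test chemical (0.64% DMSO) at 28C until 120 hpf. Mortality and malformations are scored by brightfield, with non-mortality endpoints skipped for dead embryos.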

[10] = Tanguay_ZF_120hpf_CIRC_legacy: (Legacy) Oregon State University Tanguay Lab 120 Hour Post-fertilization zebrafish Assay for Circulatory Malformation (AID 2283651)
Outline: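 Read-out: presence or absence of circulatory malformation at 120 hpf, scored by brightfield microscopy, fitted in the gain-of-signal direction against DMSO baseline. Wild-type 5D larvae were exposed from 6 hpf after enzymatic chorion removal.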

[11] = tested on: Thyroperoxidase (TPO), gene 54314; test: CCTE_Simmons_AUR_rTPO: CCTE's Amplex UltraRed Assay for Thyroperoxidase (TPO) Inhibition, Simmons Lab (AID 2283662);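 note: potency for loss of signal meaning inhibition of peroxidase activity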
Outline: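 Rat thyroid microsomes (5 ug protein) were incubated with test compound (8 concentrations, 5 nM–87.5 uM final, 0.5% DMSO), 25 uM Amplex UltraRed and 300 uM H2O2 in 200 mM phosphate buffer for 30 min at 37C in the dark; fluorescence read at 544/590 nm.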

[12] = CEETOX_H295R_MTT_cell_viability: Viability Assessment in the CeeTox HT-H295R MTT Assay (AID 2283718; active = hit-call score of the fitted dose curve at least 0.9, where 1 is the maximum; inactive = score below 0.9;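 for AC50: curve fitted both ways so AC50 may mark viability loss or gain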)
Outline: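 MTT reduction (0.5 mg/ml, 4 h at 37 C; absorbance at 570 and 650 nm) gave viability as background-corrected percent change versus controls. H295R cells had 48 h forskolin (10 uM) prestimulation, then 48 h chemical exposure at 0.1% DMSO.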

[13] = STM_H9_OrnithineISnorm_perc: Stemina devTOX quickPredict H9 human embryonic stem cell (hESC)-based Assay for Ornithine (ORN) Metabolite Biomarker, Normalized (AID 2283712; active = hit-call score of the fitted dose curve at least 0.9, where 1 is the maximum; inactive = score below 0.9;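 note: ornithine released into spent medium during last day measured by mass spectrometry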)
Outline: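 H9 human embryonic stem cells kept pluripotent receive test chemical over 72 h, refreshed daily by media exchange. Media from the closing 24 h is deproteinized and analysed by UPLC-HRMS on an amide column; ornithine signal is scaled to labelled standard and vehicle.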

[14] = STM_H9_CystineISnorm_perc: Stemina devTOX quickPredict H9 human embryonic stem cell (hESC)-based Assay for Cystine (CYSS) Metabolite Biomarker, Normalized (AID 2283713; active = hit-call score of the fitted dose curve at least 0.9, where 1 is the maximum; inactive = score below 0.9)
Outline: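 H9 hESC, pluripotent; compound 72h, re-dosed q24h with medium change. Last-24h medium → 40% acetonitrile deproteinization → UPLC-HRMS. CYSS area / C13-CYSS standard, then % of 0.1% DMSO median.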

[15] = read-out: kallikrein-3 (KLK3), KLK3 (gene 354); test: LTEA_HepaRG_KLK3: Life Technologies and Expression Analysis (LTEA) Assay for kallikrein-3 (KLK3) using HepaRG (AID 2283652; active = hit-call score of the fitted dose curve at least 0.9, where 1 is the maximum; inactive = score below 0.9); conditions: mRNA level, 48 h; actives raise or lower the signal
Outline: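 Differentiated human HepaRG cells in serum-free induction medium exposed 48 h in duplicate, eight-point half-log series from 100 uM in 0.5% DMSO. KLK3 mRNA by qRT-PCR, normalised to ACTB, GAPDH, POLR2A; bidirectional fit versus DMSO.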

[16] = read-out: solute carrier (SLC22A6), SLC22A6 (gene 9356); test: LTEA_HepaRG_SLC22A6: Life Technologies and Expression Analysis (LTEA) Assay for solute carrier (SLC22A6) using HepaRG (AID 2283653; active = hit-call score of the fitted dose curve at least 0.9, where 1 is the maximum; inactive = score below 0.9); conditions: mRNA level, 48 h; actives raise or lower the signal
Outline: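 Gene-expression endpoint in HepaRG hepatic cells: duplicate 8-point concentration-response, highest 100 uM, 48 h treatment in serum-free medium with 0.5% DMSO. SLC22A6 expression measured by qRT-PCR, normalised to ACTB/GAPDH/POLR2A.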

[17] = read-out: solute carrier (SLC10A1), SLC10A1 (gene 6554); test: LTEA_HepaRG_SLC10A1: Life Technologies and Expression Analysis (LTEA) Assay for solute carrier (SLC10A1) using HepaRG (AID 2283657; active = hit-call score of the fitted dose curve at least 0.9, where 1 is the maximum; inactive = score below 0.9); conditions: mRNA level, 48 h; actives raise or lower the signal
Outline: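 Transcript levels were measured by qRT-PCR after human HepaRG cells received test chemical for 48 hours, up to 100 uM in half-log dilutions. Values come from bidirectional concentration-response fitting relative to 0.5% DMSO vehicle.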

[18] = read-out: matrix metalloproteinase-1 (MMP1), MMP1 (gene 4312); test: LTEA_HepaRG_MMP1: Life Technologies and Expression Analysis (LTEA) Assay for matrix metalloproteinase-1 (MMP1) using HepaRG (AID 2283658; active = hit-call score of the fitted dose curve at least 0.9, where 1 is the maximum; inactive = score below 0.9); conditions: mRNA level, 48 h; actives raise or lower the signal
Outline: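 In this screen, human liver HepaRG cultures receive each chemical in duplicate for 48 h (top 100 uM, 0.5% DMSO). MMP1 expression is then quantified by TaqMan qRT-PCR with ACTB/GAPDH/POLR2A normalization.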

[19] = read-out: Cytochrome P450 (CYP24A1_1), CYP24A1 (gene 1591); test: LTEA_HepaRG_CYP24A1_1: Life Technologies and Expression Analysis (LTEA) Assay for Cytochrome P450 (CYP24A1_1) using HepaRG (AID 2283671; active = hit-call score of the fitted dose curve at least 0.9, where 1 is the maximum; inactive = score below 0.9); conditions: mRNA level, 48 h; actives raise or lower the signal
Outline: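 In this test, gene induction or suppression of CYP24A1 in human HepaRG liver cells is measured by qRT-PCR after 48 h chemical treatment (eight concentrations, maximum 100 uM). Values are fitted bidirectionally relative to DMSO.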

[20] = STM_H9_OrnCyssISnorm_ratio: Stemina devTOX quickPredict H9 human embryonic stem cell (hESC)-based Assay for Ornithine (ORN):Cystine (CYSS) Ratio (AID 2283714)
Outline: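 Steps: H9 hESCs in pluripotent state dosed 72h, medium plus compound renewed every 24h; conditioned medium from the final 24h deproteinized in 40% acetonitrile; ORN and CYSS quantified by UPLC-HRMS with C13 spike-ins; ratio relative to vehicle.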

Measured: AC50

CCCCOC(=O)CCCCC(=O)OCCCC
inactive: [1] | [2] | [3] | [4] | [5] | [6] | [7] | [9]
active: [8] 15.9 µM

CC(=O)OCC(COC(C)=O)OC(C)=O
inactive: [1] | [2] | [3] | [10] | [4] | [6] | [9]

NC=O
inactive: [1] | [2] | [3] | [4] | [6] | [7] | [8] | [9]

Cc1c(C)c2c(c(C)c1O)CCC(C)(COc1ccc(CC3SC(=O)NC3=O)cc1)O2 (centres undefined)
active: [11] 1.91 µM | [8] 1.67 µM | [12] 0.0321 µM
inactive: [1] | [2] | [3] | [10] | [4] | [5] | [6] | [7] | [9]

CCCCCCCCCCCCCCCCO
inactive: [1] | [2] | [3] | [10] | [4] | [6] | [7] | [13] | [14] | [9]

C#CC(O)C(CC)CCCC (centres undefined)
active: [8] 21.2 µM
inactive: [1] | [2] | [3] | [10] | [4] | [5] | [6] | [7] | [9]

Cc1ccc(-c2cc(C(F)(F)F)nn2-c2ccc(S(N)(=O)=O)cc2)cc1
inactive: [1] | [2] | [3] | [10] | [4] | [5] | [6] | [7] | [13] | [14] | [9]
active: [8] 8.82 µM

O=C(O)c1[nH]n(-c2ccc(S(=O)(=O)O)cc2)c(=O)c1N=Nc1ccc(S(=O)(=O)O)cc1
inactive: [1] | [2] | [3] | [10] | [4] | [6] | [7] | [9]

CN(C)CCCN1c2ccccc2Sc2ccc(Cl)cc21
active: [17] 21 µM | [18] 84.9 µM | [8] 6.24 µM | [13] 3.51 µM | [14] 0.751 µM | [20] 0.897 µM | [9] 33.7 µM
inactive: [1] | [2] | [3] | [10] | [15] | [16] | [4] | [5] | [6] | [7] | [19]

CN(C)C(=O)NC1(c2ccccc2)CCN(CC[C@@]2(c3ccc(F)c(F)c3)CN(C(=O)c3ccccc3)CCO2)CC1
inactive: [1] | [2] | [3] | [10] | [4] | [6] | [7] | [9]

CC(C)(O)c1ccc(CNC(=O)c2cccnc2Oc2ccc(F)cc2)cc1
inactive: [1] | [2] | [3] | [6] | [7] | [8] | [12] | [9]

CCCCCCCC(=O)OC
inactive: [1] | [2] | [3] | [10] | [4] | [6] | [7] | [9]

NCCOCCOCCN
inactive: [1] | [2] | [10] | [4] | [5] | [8] | [9]

CN(C)C(=O)NC1(c2ccccc2)CCN(CCC[C@]2(c3ccc(Cl)c(Cl)c3)CCCN(C(=O)c3ccccc3)C2)CC1
inactive: [1] | [2] | [3] | [10] | [4] | [6] | [7] | [12] | [9]

CC(=O)[C@@]1(O)CC[C@H]2[C@@H]3CCC4=CC(=O)CC[C@]4(C)[C@H]3CC[C@@]21C
inactive: [1] | [2] | [10] | [4] | [5] | [6] | [7] | [12] | [9]
active: [8] 36.1 µM | [13] 62 µM | [14] 80 µM | [20] 73.4 µM

Cc1occc(=O)c1O
active: [11] 21.7 µM
inactive: [1] | [2] | [3] | [10] | [16] | [4] | [5] | [6] | [17] | [18] | [7] | [19] | [9]

OCC(O)CO
inactive: [1] | [2] | [3] | [10] | [4] | [5] | [6] | [7] | [9]

Nc1nc(=S)c2[nH]cnc2[nH]1
inactive: [1] | [2] | [3] | [4] | [6] | [7] | [9]
active: [11] 0.414 µM | [13] 3.06 µM | [14] 2.13 µM | [20] 2.97 µM | [12] 2.52 µM

CCC(C)N(C)C(=O)c1cc2ccccc2c(-c2ccccc2Cl)n1 (centres undefined)
inactive: [1] | [3] | [10] | [15] | [16] | [5] | [6] | [18] | [19] | [13] | [14] | [12] | [9]
active: [4] 18.5 µM | [17] 37.7 µM | [7] 26.8 µM | [8] 16.3 µM
